The results in this text go back to PubChem BioAssay (NCI).

This is part of a sample that, as a whole, favours compounds with a hit. Of some 83,000 tested, about 20% had one in any assay.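 Cell lines were cultured in 96-well plates, exposed to a single compound concentration, and assessed for percent growth 48 hours later.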 Unmarked numbers belong to inactive results. The source made the active and inactive calls. Rule for the calls: active = growth percent below 10; inactive = the rest.

Test in all cases: NCI-60 one-dose screen, 48 h (100 = growth as untreated, 0 = no growth, -100 = all killed)
Holding throughout (details): 10 µM unless noted

The subject of assay [1] is SK-MEL-2 melanoma.
The subject of assay [2] is EKVX NSCLC.
Assay [3] has as its system SN12C renal.
Assay [4] deals with UO-31 renal.
For assay [5], the system named is TK-10 renal.
Assay [6] has as its system ACHN renal.
For assay [7], the system named is CAKI-1 renal.
The subject of assay [8] is A498 renal.
The test system of assay [9] is CCRF-CEM leukemia.
For assay [10], the system named is MOLT-4 leukemia.
Assay [11] deals with SR leukemia.
Assay [12] deals with RPMI-8226 leukemia.
Assay [13] has as its system OVCAR-8 ovarian.
The subject of assay [14] is OVCAR-5 ovarian.
Assay [15] deals with OVCAR-4 ovarian.
Assay [16] relates to SK-OV-3 ovarian.
Assay [17] relates to IGROV1 ovarian.
Assay [18] relates to OVCAR-3 ovarian.
The test system of assay [19] is HS 578T breast.
Assay [20] has as its system NCI/ADR-RES ovarian.

In the case of `CNc1nc2ncc(-c3c(C)noc3C)cc2n1Cc1ccccc1`, the growth was 67.4% in [1]; 62.6% in [2]; 71.1% in assay [3]; 21.3% in [4]; 24.3% in assay [5]; 42.1% in assay [6]. Moreover, the growth is 36.7% in assay [7]; 0.868% (active) in [8]; 50.5% in assay [9]; 48.9% in assay [10]; 27.9% in assay [11]; -2.96% (active) in [12]. Besides, the growth was 55.9% in assay [13]; 67.5% in assay [14]; 53.6% in [15]; 21% in assay [16]; 63.6% in assay [17]; 47.2% in assay [18]. In addition, the growth is 39.3% in assay [19] and 67.4% in [20].
`CCN1C(=O)N(CC)C2C1NC(=S)N2/N=C/C=C/c1cccs1` (centres undefined): the growth was 64.1% in assay [1]; 55.1% in assay [2]; 30.2% in assay [3]; 44.9% in assay [4]; 70.3% in [5]; 42.4% in assay [6]. For the same molecule, the growth is 36.5% in assay [7]; 18.4% in assay [8]; 12.1% in assay [9]; 20.4% in [10]; 17.8% in assay [11]; 25.4% in [12]. Also, the growth in assay [13] is 17.2%; in assay [14], 33%; in assay [15], 57.3%; in assay [16], 43.7%; in assay [18], 2.01% (active); in assay [19], 16.5%. Also, the growth in [20] is 4.47% (active).
For the molecule `Cn1cc(-c2nc(-c3c[nH]c4c(Cl)nccc34)cs2)c2ccccc21`, the growth is 99.2% in assay [1]; 86.7% in assay [2]; 94.5% in [3]; 94.6% in assay [4]; 81.2% in [5]; 107% in [6]. The growth is 87% in [7]; 77.8% in assay [8]; 92.3% in assay [9]; 83.9% in assay [10]; 73.7% in assay [11]; 87.2% in assay [12]. In addition, the growth is 91.1% in assay [13]; 120% in assay [14]; 86.4% in [15]; 108% in assay [16]; 107% in assay [18]; 108% in assay [19]. In addition, in assay [20], the growth was 98%.
Regarding `CNC(=O)c1cc(Oc2ccc3nc(NC(=O)NC(C)C)sc3c2)ccn1`, the growth in [1] was 89.9%; in assay [2] it was 93.7%; in assay [3] it was 86.3%; in assay [4] it was 79.2%; in assay [5], 88.6%; in assay [6], 94%. The growth in assay [7] is 91.9%; in assay [8] it was 51.4%; in [9], 64.4%; in assay [10], 40.7%; in assay [11] it was 30.4%; in [12], 73.2%. The growth in assay [13] is 88.4%; in assay [14], 117%; in [15], 77.8%; in assay [16] it was 87%; in [17] it was 86.7%; in assay [18], 97.4%. Also, the growth in [20] was 65%.
On to `CN1CCN(Cc2ccc(NC(=O)c3cncc(C#Cc4c(N)ncc5cc(F)ccc45)c3)cc2C(F)(F)F)CC1`, for which the growth is -2.97% (active) in assay [1]; 69.6% in assay [2]; 41.7% in [3]; 14.6% in assay [4]; 67.4% in [5]; 40.4% in [6]. The growth is 62% in assay [7]; 73.6% in assay [8]; -13.6% (active) in assay [9]; -59.6% (active) in assay [10]; 0.501% (active) in assay [11]; -14% (active) in assay [12]. The growth is 28% in assay [13]; 43.7% in [14]; 54.4% in assay [15]; 82.6% in assay [16]; 76.3% in assay [18]; 31.8% in [19]. Also, in assay [20], the growth is 10.3%.
For the molecule `O=C(Nc1cccc2c1C(=O)c1cccc(NC(=O)c3ccc(C(=O)Nc4cccc5c4C(=O)c4cccc(NC(=O)c6ccccc6)c4C5=O)cc3)c1C2=O)c1ccccc1`, the growth in assay [1] is 73.1%; in assay [2], 86.5%; in assay [3] it was 96.6%; in [4], 72.9%; in assay [5], 121%; in [6] it was 99.9%. The growth in [7] is 108%; in assay [8] it was 117%; in [9] it was 115%; in assay [10], 75.2%; in assay [11], 9.04% (active); in [12] it was 105%. The growth is 98.1% in [13]; 91.1% in assay [14]; 98.9% in assay [15]; 99.4% in assay [16]; 41.1% in [17]; 106% in assay [18]. Also, in assay [20], the growth was 101%.
With `Nc1ncc(-c2ccc3ncnc(N4CCc5cc(F)c(Cl)cc54)c3c2)cc1C=O`, the growth in assay [1] is 8.65% (active); in assay [2], 4.02% (active); in [3] it was 12.9%; in assay [4] it was 0.272% (active); in assay [5] it was -6.72% (active); in [6] it was 7.1% (active). Further, the growth in assay [7] is -0.981% (active); in assay [8], -62.8% (active); in [9] it was 18.4%; in assay [10], 2.46% (active); in [11] it was 18.7%; in [12] it was -4.54% (active). Besides, the growth in assay [13] is 31.4%; in assay [14], 9.67% (active); in [15], 34.5%; in [16] it was -3.8% (active); in assay [18] it was 0.575% (active); in assay [19] it was -18.9% (active). Moreover, the growth in assay [20] was 28.6%.
On to `O=c1c(Cc2ccc(F)cc2)cc(-c2ccccc2)nn1C/C(=N/O)c1ccccc1`, for which the growth in [1] is 36.8%; in assay [2], 29.1%; in assay [3], 17.2%; in assay [4], 30.9%; in [5] it was 63.5%; in [6] it was 40.3%. Moreover, the growth in [7] is 47%; in assay [8], 9.7% (active); in assay [9], 34.6%; in assay [10], 16.1%; in [11] it was 30.3%; in assay [12] it was 25.6%. Moreover, the growth in assay [13] was 43.7%; in [14] it was 66.9%; in assay [15], 41.5%; in [16], 74.7%; in [17], 47.3%; in assay [18], 49.5%. Moreover, the growth is 73.8% in assay [19] and 34.7% in assay [20].
